Consider ten molecules from PubChem BioAssay.

The nature of assay [1]: reducers of endogenous Her2 protein level, primary screen, SKBR3 breast tumor cells, AlphaScreen, ATP viability (AID 461;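 active means Her2 level under about 52% in both replicate screens, with viability over 70% of control, limit read from the data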;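 on Her2 level: lower value means less Her2 protein in the cells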;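 on viability: percent of carrier control wells set as 100% viability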). The settings on record: 18-24 h, measured here: SKBR3 viability, ATP luminescence, at 10 µM. On the technique in general: In Alpha technology, singlet oxygen from a donor bead excites a nearby acceptor bead.
For assay [2], the target named is Receptor tyrosine-protein kinase erbB-2 (Homo sapiens) (UniProt P04626). Described as above. The following applies: 18-24 h, at 10 µM, stronger effect = lower value.
A short description of assay [3]: SK-BR-3 cell growth inhibitors, pilot screen, 24 h, human (AID 572).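 Further: compound exposure lasted between 18 and 24 h rather than exactly 24 h; 100% = carrier-treated control wells.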 The following applies: SK-BR-3 viability, CellTiter-Glo luminescence, at 10 µM, stronger effect = lower value.
The nature of assay [4]: HUVEC growth inhibition – cell-based, human, primary screen (AID 575;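 active means viability at or below 30% in both replicate assays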;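 further: 100% = median of untreated cell wells with 0.1% DMSO on each plate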). The settings on record: HUVEC proliferation, CellTiter-Glo luminescence, 72 h; at 10 µM; stronger effect = lower value. In general terms: In ATP-based viability assays light output follows the ATP content of the culture.
Assay [5] can be described thus: growth inhibitors of H69AR lung tumor, primary screen, human, duplicate replicates (AID 580;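 active means viability at or under a set limit in both replicates, limit being median viability minus 3 SD, cut at about 48% in these data, passing the limit was not always enough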;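 further: 100% = mean luminescence of untreated wells and 0% = no signal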). The following applies: H69AR lung tumor cells viability, ATP luminescence, 72 h; at 10 µM; stronger effect = lower value.
The nature of assay [6]: reversal of MRP1-mediated doxorubicin resistance, pilot screen, H69AR cells, doxorubicin co-treatment (AID 601;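 active means viability loss from added drug above about 55%, and viability with drug at most 40%, in both replicates, limit read from the data, passing the limit was not always enough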). The settings on record: CellTiter-Glo, 72 h, at 10 µM; for differential viability (reversal): stronger effect = higher value.
A short description of assay [7]: 384-well plate pilot, post-Golgi transport modulator project, inhibition of yeast transport mutant growth (AID 636; in the data active means inhibition above about 31%). The following applies: absorbance 615 nm, about 18 h, stronger effect = higher value.
Assay [8] can be described thus: growth suppression of yeast trafficking mutant, preliminary HTS, modulators of trafficking downstream of Golgi apparatus project, 1536-format plate, OD 615 nm (AID 637; in the data active means inhibition above about 30%). The following applies: yeast transport mutant growth, absorbance 615 nm, 18 h; stronger effect = higher value.
Assay [9] is described as follows: OD615 S. cerevisiae growth inhibition, permissive medium, pilot counter-assay, permissive growth control for S. cerevisiae lifespan shortening project (AID 705;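 active means growth inhibition above 25% in both replicates, a cutoff set 3 SD above the mean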). The following applies: OD615, 24 h, at 10 µM, stronger effect = higher value.
Assay [10] can be described thus: Restrictive medium S. cerevisiae growth inhibition, OD615, pilot screen of yeast lifespan reduction project, restrictive growth control (AID 706;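 active means growth inhibition above a set limit, 3 SD over mean compound inhibition, in both replicates, cut at about 43% in these data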;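 further: modified DeaD lifespan yeast strain shifted to restrictive glucose medium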). The settings on record: OD615, 48 h, at 10 µM, stronger effect = higher value.
Assay [11] is described as follows: viability gain of MRP-1-high H69AR cells under doxorubicin, pilot screen, MRP-1 activator project, CellTiter-Glo, duplicate (AID 807;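 active means viability increase at or above a cutoff of the median across tested compounds plus 3 SD, cut at about 8.5% in these data, passing the limit was not always enough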;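 further: compound pretreatment 18-22 h then 72 h combined with doxorubicin; 0% = doxorubicin alone and 100% = vehicle without doxorubicin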). The settings on record: H69AR viability with doxorubicin, CellTiter-Glo luminescence; at 10 µM; stronger effect = higher value.
Assay [12] in a line: growth suppression of beta-catenin knockout HCT116, pilot screen, human colon tumor cells (AID 823;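 active means cell viability at or below a set limit in both duplicate runs, the limit being the all-compound median minus 4 SD, cut at about 23% in these data, passing the limit was not always enough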;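 further: 0% = wells killed by 20 µM Hyamine and 100% = untreated DMSO cell wells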). The following applies: CellTiter-Glo, 60 h, at 10 µM, stronger effect = lower value.
Assay [13] in a line: growth suppression of PTEN-deleted HCT116, pilot screen, cell-based, HCT116 clonal line, CellTiter-Glo (AID 824;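 active means viability at or below 27.92% in each of two runs, the all-compound median minus 4 SD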;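 further: 0% = 20 µM Hyamine control and 100% = vehicle cell control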). The settings on record: 60 h, at 10 µM, stronger effect = lower value.
Assay [14] in a line: RAM signaling pathway blockade in yeast – S. cerevisiae, Pdr1DBD-CYC8 efflux-inhibited sensitized strain, primary screen (AID 1298;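 active means RAM network inhibition above 8.4% in each of two replicates, 3 SD over the compound average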;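 further: 0% = DMSO untreated cells without growth and 100% = 10 µM 1-NA-PP1 full growth; higher means more yeast growth rescued from 5-FOA killing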). The settings on record: S. cerevisiae cbk1-as DSE1-URA3 strain, 5-FOA growth OD615, 2 d; at 50 µM; stronger effect = higher value.
Assay [15] can be described thus: inhibitors of the yeast RAM network, pilot screen, dse1pr::URA3 reporter, 5-FOA selection (AID 869;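 active means inhibition over a set limit, the all-compound mean plus 3 SD, in both replicate runs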;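 further: 0% = DMSO wells with no growth and 100% = 10 µM 1-NA-PP1 with full growth; RAM network block rescues cells from 5-FOA so hits raise OD615 growth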). The following applies: S. cerevisiae dse1pr::URA3 5-FOA growth, OD615, 2 d; at 10 µM; stronger effect = higher value; strain carries analog-sensitive mutant Cbk1 kinase.
[16] abbreviates: H69AR cells + 2 uM doxorubicin, measured here: viability with 2 uM doxorubicin, stronger effect = lower value.
[17] abbreviates: H69AR cells, compound alone cytotoxicity.

Inconclusive results are not listed. Calls of active or inactive are those of the source.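 How the source made its calls, unless noted: active means viability at or below 10% of carrier control in both of two separate runs; inconclusive means viability at or below 10% in only one of the two runs; inactive means the rest.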

Chain of Receptor tyrosine-protein kinase erbB-2 (Homo sapiens) (P04626 whole entry, looked up): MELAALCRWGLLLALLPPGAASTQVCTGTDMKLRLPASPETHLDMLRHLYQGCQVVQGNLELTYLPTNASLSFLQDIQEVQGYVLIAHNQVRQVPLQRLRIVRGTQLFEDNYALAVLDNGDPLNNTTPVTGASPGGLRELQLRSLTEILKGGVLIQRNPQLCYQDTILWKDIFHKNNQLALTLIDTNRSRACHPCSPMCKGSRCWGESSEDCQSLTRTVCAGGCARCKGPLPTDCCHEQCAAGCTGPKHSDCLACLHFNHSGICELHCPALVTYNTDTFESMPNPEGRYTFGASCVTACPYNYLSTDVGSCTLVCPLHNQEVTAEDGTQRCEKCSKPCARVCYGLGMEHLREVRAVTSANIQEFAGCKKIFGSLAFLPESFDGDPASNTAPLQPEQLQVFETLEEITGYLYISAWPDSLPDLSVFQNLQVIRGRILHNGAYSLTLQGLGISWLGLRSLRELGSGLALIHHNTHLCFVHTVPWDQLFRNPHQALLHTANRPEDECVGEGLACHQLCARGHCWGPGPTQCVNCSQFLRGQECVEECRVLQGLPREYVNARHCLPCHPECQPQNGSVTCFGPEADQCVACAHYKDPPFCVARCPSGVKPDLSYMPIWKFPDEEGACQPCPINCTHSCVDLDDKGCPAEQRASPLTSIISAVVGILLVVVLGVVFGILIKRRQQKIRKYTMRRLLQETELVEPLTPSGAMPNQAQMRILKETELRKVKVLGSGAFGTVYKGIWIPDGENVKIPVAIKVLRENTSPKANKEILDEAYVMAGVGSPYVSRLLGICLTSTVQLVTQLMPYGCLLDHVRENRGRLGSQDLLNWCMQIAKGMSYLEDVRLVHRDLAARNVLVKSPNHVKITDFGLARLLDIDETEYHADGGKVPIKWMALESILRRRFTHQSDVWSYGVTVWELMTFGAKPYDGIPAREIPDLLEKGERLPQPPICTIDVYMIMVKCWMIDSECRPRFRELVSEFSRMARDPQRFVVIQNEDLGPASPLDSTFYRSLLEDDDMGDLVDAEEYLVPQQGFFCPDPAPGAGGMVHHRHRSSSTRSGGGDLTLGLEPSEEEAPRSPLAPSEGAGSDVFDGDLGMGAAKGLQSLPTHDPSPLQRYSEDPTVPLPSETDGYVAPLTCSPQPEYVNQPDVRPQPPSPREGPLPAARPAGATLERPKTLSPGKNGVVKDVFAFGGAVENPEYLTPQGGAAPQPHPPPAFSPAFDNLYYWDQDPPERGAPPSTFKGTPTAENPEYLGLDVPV

As to `CC(CCc1ccccc1)NC(=O)C1CCCN(c2nnc(-n3cccc3)s2)C1` (centres undefined), the viability (usually a read-out of living cells in per cent, often relative to untreated cells) is 89.5% in assay [1]; 89.5% (inactive) in assay [3]; 97.1% (inactive) in assay [4]; 82.6% (inactive) in [5]; 82% in [6] (setting [16]); 82.6% in assay [6] (setting [17]). For the same molecule, the viability is 93.5% (inactive) in assay [12] and 96% (inactive) in assay [13]. The Her2 level in assay [2] is 86.5% (inactive). In [6] (H69AR cells + 2 uM doxorubicin), the differential viability (reversal) was 0.56% (inactive). Further, the inhibition (commonly the relative decrease from the control value, in per cent) in [7] is -0.38% (inactive); in assay [8], -3.17% (inactive). The growth inhibition was -16.5% (inactive) in assay [9] and 0.105% (inactive) in [10]. The viability increase in [11] is -1.84% (inactive). For the same molecule, the RAM network inhibition in assay [14] was 2.83% (inactive).
For the molecule `O=C1CCCC2=C1C(c1cccc(Br)c1)n1nc(-c3ccco3)nc1N2` (centres undefined), the viability is 95.5% in [1]; 95.5% (inactive) in assay [3]; 80.6% (inactive) in [4]; 103% (inactive) in assay [5]; 100% in assay [6] (setting [16]); 103% in assay [6] (setting [17]). The viability is 81.5% (inactive) in [12] and 76.5% (inactive) in assay [13]. Moreover, in [2], the Her2 level is 73% (inactive). In addition, the differential viability (reversal) in assay [6] (H69AR cells + 2 uM doxorubicin) was 2.4% (inactive). Also, the inhibition in [7] is -1.73% (inactive); in assay [8], -2.95% (inactive). Besides, the growth inhibition in assay [9] is -11.7% (inactive); in assay [10], -0.21% (inactive). In assay [11], the viability increase is -2.06% (inactive). Further, the RAM network inhibition in [14] was 0.99% (inactive).
Take `CCCCOC(=O)Nc1nc2ccc(OC)cc2s1`: the viability in assay [1] was 94%; in assay [3] it was 94% (inactive); in assay [4] it was 92.3% (inactive); in assay [5] it was 99.7% (inactive); in assay [6] (setting [16]), 83.3%; in assay [6] (setting [17]), 99.7%. Also, the viability in assay [12] was 96.3% (inactive); in assay [13], 93.7% (inactive). In addition, the Her2 level in assay [2] was 92% (inactive). Moreover, in assay [6] (H69AR cells + 2 uM doxorubicin), the differential viability (reversal) is 16.4% (inactive). Besides, the values for the inhibition in [7] and in [8] were -6.08% (inactive) and -6.17% (inactive), respectively. Further, the growth inhibition in assay [9] is -8.06% (inactive); in [10], -16.4% (inactive). In addition, the viability increase in assay [11] was 2.27% (inactive). In addition, in assay [14], the RAM network inhibition was 7.75% (inactive).
For the molecule `Cc1ccnc(SCCn2c(N3CCN(Cc4ccccc4)CC3)nc3c2c(=O)[nH]c(=O)n3C)n1`, the viability in [1] was 85%; in [3], 85% (inactive); in [4], 91.7% (inactive); in assay [5], 87.5% (inactive); in [6] (setting [16]) it was 88.4%; in assay [6] (setting [17]), 87.5%. Also, the viability was 95.7% (inactive) in assay [12] and 99.3% (inactive) in assay [13]. In addition, in [2], the Her2 level was 93.5% (inactive). Besides, in [6] (H69AR cells + 2 uM doxorubicin), the differential viability (reversal) was -0.99% (inactive). Moreover, the inhibition was -3.6% (inactive) in assay [7], -4.59% (inactive) in assay [8] and 0.145% (inactive) in [15]. Moreover, the growth inhibition in assay [9] is 3.26% (inactive); in assay [10] it was 0.065% (inactive). For the same molecule, the viability increase in [11] is -1.27% (inactive). Further, in assay [14], the RAM network inhibition is 2.81% (inactive).
Turning to `Cc1ccc(Cn2c(=O)c3ccccc3n3c(CCC(=O)O)nnc23)cc1`, the viability in assay [1] is 107%; in assay [3], 107% (inactive); in assay [4], 92.5% (inactive); in assay [5], 98.9% (inactive); in assay [6] (setting [16]), 91.9%; in [6] (setting [17]), 98.9%. Further, the viability was 107% (inactive) in assay [12] and 98.7% (inactive) in assay [13]. Further, the Her2 level in assay [2] was 100% (inactive). In addition, the differential viability (reversal) in assay [6] (H69AR cells + 2 uM doxorubicin) was 7.02% (inactive). The inhibition in [7] was -5.07% (inactive); in assay [8], 0.33% (inactive); in assay [15], 2.29% (inactive). Besides, the values for the growth inhibition in [9] and in [10] were 2.68% (inactive) and 7.7% (inactive), respectively. Moreover, in assay [11], the viability increase is -1.33% (inactive). Besides, in assay [14], the RAM network inhibition is 6.3% (inactive).
Turning to `CCc1ccc(N(CC(=O)NC2CCCC2)S(=O)(=O)c2c(C)noc2C)cc1`, the viability in [1] was 102%; in assay [3] it was 102% (inactive); in assay [4] it was 101% (inactive); in [5] it was 84% (inactive); in assay [6] (setting [16]), 80.2%; in assay [6] (setting [17]) it was 84%. Besides, the viability in [12] was 92.3% (inactive); in assay [13] it was 93.8% (inactive). The Her2 level in [2] is 110% (inactive). For the same molecule, the differential viability (reversal) in assay [6] (H69AR cells + 2 uM doxorubicin) was 3.79% (inactive). The inhibition in assay [7] was -4.4% (inactive); in [8], -0.83% (inactive). For the same molecule, the growth inhibition in assay [9] was -3.32% (inactive); in assay [10], 3.27% (inactive). The viability increase in [11] was -1.49% (inactive). Besides, the RAM network inhibition in assay [14] is 2.82% (inactive).
For `CC(OC(=O)C1CC=CCC1C(N)=O)C(Cl)=C(Cl)Cl` (centres undefined), the viability in assay [1] is 88%; in assay [3], 88% (inactive); in [4] it was 80.8% (inactive); in assay [5] it was 93.7% (inactive); in assay [6] (setting [16]) it was 86.5%; in assay [6] (setting [17]), 93.7%. Further, the viability was 103% (inactive) in assay [12] and 105% (inactive) in [13]. Also, the Her2 level in assay [2] was 105% (inactive). For the same molecule, the differential viability (reversal) in assay [6] (H69AR cells + 2 uM doxorubicin) was 7.14% (inactive). Besides, the results for the inhibition in [7], in [8] and in [15] were 6.1% (inactive), 1.31% (inactive) and 0.055% (inactive), respectively. Also, the results for the growth inhibition in assay [9] and in assay [10] were -2.97% (inactive) and -1.67% (inactive), respectively. Moreover, in [11], the viability increase was 0.52% (inactive). The RAM network inhibition in assay [14] is 2.45% (inactive).
For the molecule `COc1ccc(N2Cc3ccccc3C2)cc1Cl`, the viability was 118% in assay [1]; 118% (inactive) in [3]; 81.9% (inactive) in assay [4]; 89.9% (inactive) in [5]; 94% in [6] (setting [16]); 89.9% in [6] (setting [17]). In addition, the viability in assay [12] was 94% (inactive); in [13], 87.7% (inactive). The Her2 level in [2] was 114% (inactive). Further, the differential viability (reversal) in assay [6] (H69AR cells + 2 uM doxorubicin) was -4.19% (inactive). The figures for the inhibition in [7] and in assay [8] were -4.27% (inactive) and -9.17% (inactive), respectively. The growth inhibition was -2.97% (inactive) in [9] and -10.6% (inactive) in [10]. For the same molecule, the viability increase in assay [11] is 0.04% (inactive). For the same molecule, the RAM network inhibition in [14] is 7.11% (inactive).
`c1ccc(-n2ncc3c(NC4CCCCCC4)ncnc32)cc1`: the viability in [1] was 83.5%; in assay [3], 83.5% (inactive); in assay [4] it was 75.2% (inactive); in assay [5], 45.8% (active); in assay [6] (setting [16]), 74%; in assay [6] (setting [17]), 45.8%. Besides, the viability is 88.4% (inactive) in [12] and 65.7% (inactive) in assay [13]. The Her2 level in assay [2] was 77% (inactive). Further, the differential viability (reversal) in assay [6] (H69AR cells + 2 uM doxorubicin) is -28.2% (inactive). Besides, the inhibition in assay [7] was -4.93% (inactive); in [8], 1.67% (inactive); in assay [15] it was 1.17% (inactive). For the same molecule, the values for the growth inhibition in assay [9] and in [10] were -7.69% (inactive) and -4.42% (inactive), respectively. For the same molecule, in assay [11], the viability increase was -2.91% (inactive). For the same molecule, the RAM network inhibition in [14] was 6.78% (inactive).
Regarding `COc1ccc(C2c3c(oc4ccccc4c3=O)C(=O)N2c2ccc(C)cn2)cc1OC` (centres undefined), the viability in assay [1] was 83%; in [3], 83% (inactive); in assay [4], 98.6% (inactive); in assay [5], 94.3% (inactive); in [6] (setting [16]), 71%; in assay [6] (setting [17]), 94.3%. The viability in [12] is 89% (inactive); in [13], 82.2% (inactive). The Her2 level in assay [2] was 126% (inactive). The differential viability (reversal) in assay [6] (H69AR cells + 2 uM doxorubicin) is 23.3% (inactive). In addition, the inhibition in assay [7] is -0.9% (inactive); in assay [8], -7.5% (inactive). The growth inhibition was -7.72% (inactive) in assay [9] and -0.265% (inactive) in assay [10]. Moreover, the viability increase in assay [11] is -2.66% (inactive). For the same molecule, in assay [14], the RAM network inhibition was 11.6% (inactive).
